Measurements as given in PubChem BioAssay AID720708 (National Center for Advancing Translational Sciences (NCATS), 2013).
About 660 (0.18%) of roughly 360,000 compounds were called active. Another 2% or so got no clear call; they are omitted. Calls follow the shape of the dose curve; as a rule, active = well fitted inhibition curve with a large enough effect; inconclusive = small, poorly fitted or top-dose-only effect; inactive = no such curve, though single readings can be large or run the other way. Many of the other results were omitted from the sample, so actives are more common in it than they were.

Target: Rap guanine nucleotide exchange factor 4 (Homo sapiens) (UniProt Q8WZA2)
Sequence (Q8WZA2 whole entry, looked up): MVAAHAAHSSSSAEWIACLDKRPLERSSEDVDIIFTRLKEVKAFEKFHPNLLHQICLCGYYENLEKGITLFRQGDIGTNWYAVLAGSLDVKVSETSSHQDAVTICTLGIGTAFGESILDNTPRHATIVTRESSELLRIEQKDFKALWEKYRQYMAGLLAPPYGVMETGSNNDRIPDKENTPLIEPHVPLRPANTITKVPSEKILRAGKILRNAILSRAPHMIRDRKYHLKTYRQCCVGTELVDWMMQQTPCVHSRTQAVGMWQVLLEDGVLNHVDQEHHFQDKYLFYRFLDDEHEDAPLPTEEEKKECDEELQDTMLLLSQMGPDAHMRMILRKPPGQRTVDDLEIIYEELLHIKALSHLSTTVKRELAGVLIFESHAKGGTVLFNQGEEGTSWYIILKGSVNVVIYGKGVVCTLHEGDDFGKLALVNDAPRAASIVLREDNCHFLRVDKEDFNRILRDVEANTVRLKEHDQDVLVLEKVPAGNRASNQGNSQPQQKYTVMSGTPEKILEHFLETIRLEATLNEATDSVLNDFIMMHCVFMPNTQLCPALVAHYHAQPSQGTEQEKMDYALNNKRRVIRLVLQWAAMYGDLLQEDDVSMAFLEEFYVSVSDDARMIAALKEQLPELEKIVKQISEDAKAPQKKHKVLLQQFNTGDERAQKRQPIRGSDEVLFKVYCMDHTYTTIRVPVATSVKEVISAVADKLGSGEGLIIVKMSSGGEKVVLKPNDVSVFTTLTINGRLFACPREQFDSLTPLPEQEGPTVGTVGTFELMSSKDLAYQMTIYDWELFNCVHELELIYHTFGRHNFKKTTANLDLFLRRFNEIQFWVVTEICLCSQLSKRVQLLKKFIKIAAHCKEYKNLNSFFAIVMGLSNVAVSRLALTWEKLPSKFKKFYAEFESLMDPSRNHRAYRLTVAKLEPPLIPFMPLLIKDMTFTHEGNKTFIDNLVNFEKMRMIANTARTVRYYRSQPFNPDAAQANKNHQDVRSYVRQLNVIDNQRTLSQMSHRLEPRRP
Test: qHTS for Antagonist of cAMP-regulated guanine nucleotide exchange factor 2 (EPAC2): primary screen; also: nearly all actives have a fitted effect of over 45% in size
Conditions: EPAC2 GEF exchange of Rap1B-BODIPY-GDP, fluorescence; series mostly up to 114 µM; activity, negative = inhibition: at the top concentration
% is scaled to controls: 0 for no effect and ±100 for the full control effect; potency is read from the fitted curve at half-maximal effect.

activity, negative = inhibition, inactive:
O=C(COC(=O)c1cccc(Cl)c1Cl)NC1CCCCCC1 0.941%
CCCc1nn2c(=O)cc(CSCC(=O)Nc3cccc(C)c3)nc2s1 6.1%
CCC(CC)C(C(=O)NC1CCCC1)N1CCN(c2cc(C)nc3ccccc23)CC1 (stereo unspecified) 0.749%
CCOC(=O)N1CCN(C(=O)CSc2nc(C)nc3c2c(=O)n(C)c(=O)n3C)CC1 -1.46%
CC(=O)CSc1nc(CCc2ccccc2)c(C#N)c(=O)[nH]1 5.04%
CCOC(=O)C1C(C)C(C(C)(C)C)N(S(=O)(=O)c2ccc(C)cc2)C1c1ccccc1 (stereo unspecified) -18.2%
C#CCOCCOCCOCCNc1nc(N2CCN(C(=O)C([C@@H](C)O)n3cc([C@@H](N)CCCCN)nn3)CC2)nc(N2CCN(C(=O)[C@H](CCCCN)n3cc(CN)nn3)CC2)n1 (stereo partly specified) -4.66%
O=C(O)c1ccc(/C=C2\SC(=S)N(NC(=O)c3ccc(Br)cc3)C2=O)cc1 5.01%
CCOc1ccccc1Oc1cn[nH]c1-c1ccc(OC)cc1O -10.8% [at 57.1 µM]
CC(C)(C)NC(=O)C(CCc1ccccc1)n1c(=O)c(-c2ccccc2)nc2ccccc21 (stereo unspecified) 1.14%
COc1c(F)c(F)c(-c2csc(N)n2)c(F)c1F 1.67%
O=C(NCCCn1ccnc1)/C(=C\c1ccccc1F)NC(=O)c1ccccc1 -3.25%
Cc1cccc(C)c1NC(=O)C(c1ccc(C(F)(F)F)cc1)n1c(=O)c(-c2ccco2)nc2ccccc21 (stereo unspecified) -16.5%
C[C@H](CO)N1C[C@H](C)[C@@H](CN(C)C(=O)c2cnccn2)Oc2ncc(Br)cc2C1=O 6.89%
COc1ccc(-c2ccc(CN3C(CC(C)C)C(=O)N(Cc4cn(CC5CCCCC5)nn4)CCS3(=O)=O)cc2)cc1 (stereo unspecified) 4.18%
COc1ccc(-c2cn[nH]c2-c2ccc(OC)cc2)cc1 -25.6%
CCOC(=O)c1cc(S(=O)(=O)NCCc2ccc(OC)c(OC)c2)cn1C -4.79%
CSc1ncccc1C(=O)OCc1ccc(Br)cc1 -18.6%
COC(=O)[C@]12CCCCC=C1N(CCC1=CCCCC1)C(=O)[C@H](CC(=O)N1CCSCC1)C2 9.02%
C=C1C2C[C@H](O)C(C)(C)[C@@]2(O)[C@H](O)C[C@]23C[C@@](C)(O)[C@H](CC[C@H]12)[C@H]3O (stereo partly specified) -2.34%
O=c1[nH]c(SCc2cccc(F)c2)nc2ccccc12 1.6%
Brc1ccc2c(c1)[C@H]1OCC[C@H]1[C@@H](c1cccs1)N2 -14.1%
O=C(CSc1n[nH]c(-c2cccs2)n1)N1CCCCC1 6.58%
COCc1cccc(-c2csc(C(O)c3ccc(F)cc3)n2)c1 (stereo unspecified) -6.83%
O=C(Nc1ccccc1-c1nnn(CC(=O)N2CCCc3ccccc32)n1)c1cccc(Cl)c1 -0.482%
C#CCOCCOCCOCCNc1nc(N2CCN(C(=O)C([C@@H](C)CC)n3cc(C(N)COC(=O)C(F)(F)F)nn3)CC2)nc(N2CCN(C(=O)[C@H](CCCCN)n3cc(C(N)CC(C)C)nn3)CC2)n1 (stereo partly specified) 4.15%
COc1ccc(NC(=O)CNC(=O)Cn2ccc3ccccc3c2=O)c(OC)c1 3.29%
COc1ccc(NC(=O)C(C)N2c3cccc4cccc(c34)S2(=O)=O)c(OC)c1 (stereo unspecified) -3.13%
C#CCOCCOCCOCCNc1nc(N2CCN(C(=O)[C@H](CCCCN)n3cc([C@@H](N)C(C)CC)nn3)CC2)nc(N2CCN(C(=O)[C@H](Cc3ccc(O)cc3)n3cc([C@@H](N)C(C)CC)nn3)CC2)n1 (stereo partly specified) 8.26%
COc1ccc(N(C)S(=O)(=O)c2cccc3nsnc23)cc1 -26%
Cc1cc(C)nc(SC2CCCCC2NS(=O)(=O)c2ccc(Cl)cc2)n1 (stereo unspecified) -5.29%
CC(C)c1ccc(NC(=O)CCN2C(=O)c3ccc([N+](=O)[O-])cc3C2=O)cc1 4.46%
Cc1[nH]c2ccccc2c1C(=O)c1cc([C@H](NC(=O)OC(C)(C)C)C(C)C)sc1N -19.1%
CCC1Nc2ncnc(N3CCN(c4ccccc4)CC3)c2N(Cc2ccc(Cl)cc2)C1=O (stereo unspecified) -9.37%
FC(F)(F)c1cccc(-c2nc3ccccc3n2C(c2ccccc2)c2nc3ccccc3[nH]2)c1 (stereo unspecified) 4.94%
CC1(C)OC(=O)C2=C(C[C@@H](C3CCCC3)O[C@@H]2c2ccc(Cl)cc2)O1 -4.79%
CCN(c1ccccc1)S(=O)(=O)c1ccc2[nH]c(=O)[nH]c2c1 -7.42%
CCN(C(=O)COC(=O)c1c(NC(C)=O)sc(C)c1C)C1CCS(=O)(=O)C1 (stereo unspecified) 2.22%
CN(C)c1ccc(NC(=O)c2ccncc2)c2ccccc12 4.4%
O=C(Nc1cc(Cl)ccc1N1CCOCC1)c1ccc(N2CCCC2=O)cc1 0.558%
Cc1ccc(C(=O)N[C@H](C(=O)N2CCN(c3ncccn3)CC2)C(C)C)cc1 38.4%
C=CCSC(CC)(CC)C(N)=O 4%
CCC1CCCCN1CCNS(=O)(=O)c1ccc2c(c1)CCN2C(C)=O (stereo unspecified) -1.86%
COC(=O)C[C@@H]1C=C[C@@H](NS(=O)(=O)c2cccc(OC)c2)[C@@H](CO)O1 -11%
C#CCOCCOCCOCCNc1nc(N2CCN(C(=O)[C@H](CO)n3cc([C@@H](N)C(C)C)nn3)CC2)nc(N2CCN(C(=O)[C@H](CCC(=O)O)n3cc([C@@H](N)[C@H](C)CC)nn3)CC2)n1 5.29%
Cc1ccc(C(C(=O)NC2CCCCC2)N(C(=O)c2csnn2)C2CC2)o1 (stereo unspecified) -3.05%
COc1ccccc1NC(=O)N1CCCC1C(=O)NCc1cccs1 (stereo unspecified) 0.017%
CC1(C(=O)NCc2ccco2)Cc2c(-c3ccc4c(c3)OCO4)ccnc2O1 (stereo unspecified) -0.756%
Cc1ccc(-n2ncc3c2CC(C)(C)CC3NC(=O)CCc2cnn(C)c2)cc1 (stereo unspecified) -0.921%
O=C(NC1CCCCC1)C(c1cc2ccccc2o1)n1c(=O)c(-c2ccco2)nc2ccccc21 (stereo unspecified) -8.44%
CC(C)OC(=O)Cn1nc(C(F)(F)F)c2c1CCCC2 -0.377%
C=C1C(=O)OC2C1CCC(C)=CCCC1(C)OC21 (stereo unspecified) 5.97%

Potency, active:
COc1ccc(Oc2cn[nH]c2-c2ccc(OC)cc2O)cc1 56.2 µM
COc1ccc(CN(C)C(=O)CC(c2ccccc2)c2ccccc2)cc1 50.1 µM
Cc1ccc2nc(NC(=O)CSc3nc(=O)n(CCCN(C)C)c4c3CCC4)sc2c1 79.4 µM
COCOCCn1cc(CN2CCS(=O)(=O)N(Cc3ccc(-c4ccccc4)cc3)C(CC(C)C)C2=O)nn1 (stereo unspecified) 10 µM
Cc1ccc(Nc2cc(C)nc3c(C)ccc([N+](=O)[O-])c23)cc1 44.7 µM
O=C1/C(=C/c2ccc(F)cc2)SC(=S)N1NS(=O)(=O)c1ccccc1 70.8 µM
COC(=O)c1cc2c(N)c(C(=O)c3ccc(Cl)cc3)sc2nc1C(OC)OC 79.4 µM
Oc1c(Cl)cc(Cl)c(Cl)c1Cc1c(O)c(Cl)cc(Cl)c1Cl 31.6 µM

Potency, inactive:
CC(=O)Cc1nsc(NC(=O)c2ccc(Cl)cc2Cl)n1
